Experimental data reported in publication PMC4336329 (PLoS ONE, 2015).
The campaign covered roughly 310,000 compounds. About 14,000 (4.5%) showed an effect of 50% or more. The effect is printed as a negative number. This excerpt belongs to a sample that is enriched for strong results.

biological target: human ether-à-go-go-related gene (hERG) potassium channel (human, UniProt Q12809); experiment: primary screen, population patch clamp on CHO cells stably expressing hERG; higher = less effect of the substance
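Further: peak tail current of the secondary pulse compared with the same well before compound.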

Chain of human ether-à-go-go-related gene (hERG) potassium channel (Q12809 whole entry, looked up): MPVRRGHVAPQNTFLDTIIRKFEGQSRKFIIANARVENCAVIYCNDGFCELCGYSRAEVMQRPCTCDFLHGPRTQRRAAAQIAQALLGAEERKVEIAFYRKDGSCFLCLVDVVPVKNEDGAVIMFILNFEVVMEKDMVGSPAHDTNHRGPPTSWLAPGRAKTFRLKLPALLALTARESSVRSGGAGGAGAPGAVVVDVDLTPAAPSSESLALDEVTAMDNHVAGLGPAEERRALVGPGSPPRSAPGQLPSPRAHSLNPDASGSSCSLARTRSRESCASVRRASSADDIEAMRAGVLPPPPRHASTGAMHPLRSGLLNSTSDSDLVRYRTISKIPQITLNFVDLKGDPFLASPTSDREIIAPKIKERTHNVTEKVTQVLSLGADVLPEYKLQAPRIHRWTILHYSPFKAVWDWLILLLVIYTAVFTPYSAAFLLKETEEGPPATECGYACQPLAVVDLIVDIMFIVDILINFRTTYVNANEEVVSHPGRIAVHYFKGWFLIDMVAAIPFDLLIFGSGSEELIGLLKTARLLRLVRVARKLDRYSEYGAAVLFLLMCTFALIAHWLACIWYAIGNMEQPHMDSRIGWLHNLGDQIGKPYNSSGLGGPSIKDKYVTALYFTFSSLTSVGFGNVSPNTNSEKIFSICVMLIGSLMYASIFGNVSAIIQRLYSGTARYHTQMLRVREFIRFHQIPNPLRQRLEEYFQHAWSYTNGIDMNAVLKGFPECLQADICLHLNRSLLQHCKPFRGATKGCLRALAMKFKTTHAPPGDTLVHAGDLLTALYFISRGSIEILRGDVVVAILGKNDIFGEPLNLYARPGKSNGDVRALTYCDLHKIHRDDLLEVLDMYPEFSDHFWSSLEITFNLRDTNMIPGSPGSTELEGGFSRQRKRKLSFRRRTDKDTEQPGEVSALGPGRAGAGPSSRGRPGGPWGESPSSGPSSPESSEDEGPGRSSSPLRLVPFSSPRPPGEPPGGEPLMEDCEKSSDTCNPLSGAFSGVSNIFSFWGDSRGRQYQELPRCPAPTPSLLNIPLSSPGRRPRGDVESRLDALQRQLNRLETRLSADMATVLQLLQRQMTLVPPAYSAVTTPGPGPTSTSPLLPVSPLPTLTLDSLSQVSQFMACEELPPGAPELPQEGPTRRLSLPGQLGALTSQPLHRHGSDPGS

SMILES | hERG current change (%, negative = inhibition) at 10uM
Clc1ccc(Cl)c(OCCCCNCc2ccccc2)c1.O=C(O)C(=O)O | -71.5%
Cn1c(Cn2c(=O)sc3ccccc32)nnc1SCc1ccc(F)cc1 | -21.6%
O=C(O)CCc1ccc(-c2ccc(F)cc2)n1NC(=O)c1ccco1 | 8.01%
CCN(CC)c1nc(-c2ccccc2)nc2ccccc12.Cl | -32.5%
CN(C)CCCN(C(=O)C1COc2ccccc2O1)c1nc2cc3c(cc2s1)OCO3.Cl (stereo not shown) | -64.4%
COc1cccc(NC(=O)CCN2C(=O)c3cccc([N+](=O)[O-])c3C2=O)c1 | -3.85%
CC(=O)c1c(C)oc2c1cc(NS(=O)(=O)c1ccc(C(=O)O)cc1)c1ccccc12 | 14.3%
COc1ccc(NC(=S)N(C(C)C)C2CCN(C(C)C)CC2)cc1Cl | 0.307%
COc1cccc(C(=O)NC2CC3CCC(C2)N3Cc2ccccc2)c1 (stereo not shown) | -28.7%
O=C(OCC(=O)N(Cc1ccccc1)Cc1ccccc1)c1ccccc1NCCO | -15.4%
O=c1c2cn[nH]c2[nH]c(=S)n1-c1ccccc1F | 24.8%
Cc1ccc2c(Cl)cc(Cl)c(OCC(=O)N3CCOCC3)c2n1 | -8.28%
Cc1c(C(=O)N(Cc2ccncc2)CC2CCCO2)oc2c(F)cccc12 (stereo not shown) | -27.1%
CCC1(c2ccccc2)NC(=O)N(CC(=O)Nc2cc(Cl)ccc2N2CCOCC2)C1=O (stereo not shown) | -11.2%
CC(=O)Nc1cccc(-c2nnc(SCC(=O)n3c4c(c5ccccc53)CCCC4)n2C)c1 | 2.33%
COc1cccc(OC)c1C(=O)Nc1ccccc1N1CCCC1 | -74.6%
CSc1ccc(CN2CCc3c([nH]c4ccccc34)C2)cc1 | -52.7%
CC(C)c1ccc(OCC(=O)N(Cc2ccco2)C2CCS(=O)(=O)C2)cc1 (stereo not shown) | -79.4%
N#Cc1ccccc1CSc1nc2ncc(Br)cc2[nH]1 | 5.22%
O=C1OC(/C=C/c2ccccc2)=NC/1=C\c1cccnc1 | 19.4%
COc1cc(/C(C)=N/NC(=O)CN2CCN(S(=O)(=O)c3ccc(C)cc3)CC2)ccc1O | -11.6%
CC(C)(C)c1cc(=O)[nH]c(SCc2ccccc2)n1 | 17.3%
C=CCN1C(=O)C(C)(C)N(C(=O)c2cccc([N+](=O)[O-])c2)c2ccccc21 | -16.4%

SMILES | hERG current change (%, negative = inhibition) at 10uM
COc1ccc(-c2cc(=NCC(=O)O)c3ccccc3o2)cc1.[O-][Cl+3]([O-])([O-])O | -31.5%
CCN(CC)CCN1C(=O)C(=O)/C(=C(/O)c2ccc(OC(C)C)cc2)C1c1cccs1 (stereo not shown) | 0.529%
CCN(CC(=O)NCc1cccs1)S(=O)(=O)c1ccc(F)cc1 | -85%
O=C(CCc1nc2ccccc2c(=O)[nH]1)N1CCN(C/C=C/c2ccccc2)CC1 | -42.4%
Cc1nn(C)c(C(=O)N2CCc3ccccc32)c1Cl | 2.37%
COc1ccc(CCn2nnnc2C(C(C)C)N2CCN(c3ncccn3)CC2)cc1OC (stereo not shown) | -5.93%
CCOc1ccc2nc(SC3CC(=O)N(c4ccc(C)cc4)C3=O)sc2c1 (stereo not shown) | -6.29%
O=S(=O)(c1ccc2c(c1)OCCO2)N1CCC(c2nc3ccccc3[nH]2)CC1 | 3.43%
Cc1n[nH]c(=S)n(NC(=O)CC(=O)Nn2c(=S)[nH]nc(C)c2=O)c1=O | 45.4%
O=C(CSc1nnc(-c2ccncc2)n1-c1ccc(Cl)cc1)NCc1cccs1 | -15.3%
CC(C)=NNC(=O)c1c(O)c2ccccc2[nH]c1=O | -20%
Cc1ccc(NC(=O)C2CCCN(c3ncnc4c3nc3n4CCCCC3)C2)nc1 (stereo not shown) | -62.5%
CCOC(=O)c1[nH]c2ccc(OC)cc2c1NC(=O)c1ccc2c(c1)OCO2 | 17.1%
CCC1Oc2ccccc2N(CC(=O)NCCCN2CCN(Cc3ccccc3)CC2)C1=O (stereo not shown) | -42%
COc1ccccc1NCC(=O)n1nc(C)cc1C | 29.8%
COC(=O)[C@@]1(Cc2ccc(OC)cc2)[C@H]2c3cc(C(=O)N4CCCC4)n(C[C@H](O)CO)c3C[C@H]2CN1C(=O)c1ccccc1 | -1.32%
F[B-](F)(F)F.OCCC[NH+]=c1cc(-c2ccccc2)oc2ccc(Cl)cc12 | -79.1%
COc1ccc(-c2cn3c(C)c(C(=O)N4CCc5ccccc5C4)sc3n2)cc1 | -31.9%
Cc1cc(Br)cc(C)c1OCCCCN(C)C.O=C(O)C(=O)O | -54.4%
Cc1cc(C(=O)N2CCN(c3ncccn3)CC2)cs1 | -15.6%
Clc1ccc(-c2nnc(SCc3cn4ccsc4n3)n2CC2CCCO2)cc1 (stereo not shown) | -29.2%
Cc1ccc(S(=O)(=O)N2CCOCC2)cc1NC(=O)C1=NN(c2ccccc2)C(=O)CC1 | -18%
N#Cc1ccccc1NC(=O)CN1CCN(Cc2ccccc2)CC1 | -60.1%

SMILES | hERG current change (%, negative = inhibition) at 10uM
CCOC(=O)C(C)Sc1nnc(Cc2cc(=O)[nH]c(=O)[nH]2)n1-c1cccc(OC)c1 (stereo not shown) | 0.328%
CCCCCc1cc(=O)oc2c(C(CCN3CCCC3)c3ccc(N(C)C)cc3)c(OC)cc(OC)c12 (stereo not shown) | -57.5%
CC(=O)c1ccc2c(c1)OCCOCCOCCOCCOCCO2 | -62.4%
Cc1ccc(NC(=O)c2ccccc2NC(=O)c2cccs2)cc1 | 20.1%
Cc1ccccc1NC(=O)CSc1nc(-c2ccccc2)cc(=O)[nH]1 | 24.9%
O=C(CSc1nnc2c(Cl)cc(Cl)cn12)N1CCN(S(=O)(=O)c2ccccc2)CC1 | -19.1%
CCCCCOC(=O)c1c(N)n(CCOC)c2nc3ccccc3nc12 | -70.2%
CCOc1ccc(C(=O)Nc2nc(C)cc(C)n2)cc1[N+](=O)[O-] | -49.6%
COC(=O)c1ccc(OC)c(CSc2nnc(COc3ccc(OC)cc3)o2)c1 | -27.1%
CN(C)/N=C/c1ccc(OS(=O)(=O)c2ccccc2)cc1 | 8.55%
COc1ccccc1CN(Cc1ccco1)S(=O)(=O)c1ccc(-n2cnnn2)c(OC)c1 | 7.21%
COc1c(S(=O)(=O)NCCN2CCOCC2)ccc(Cl)c1Cl | -16.3%
O=C(CCC(=O)N1CCOc2ccccc21)NCCCN1CCOCC1 | 5.91%
COc1cccc(CN2CCC(n3nccc3NC(=O)CCOc3ccccc3)CC2)c1 | -62%
CCOC(=O)c1cccc(NC(=O)COc2ccc([N+](=O)[O-])cc2)c1 | -68%
CCN(CC)S(=O)(=O)c1cccc(-c2nnc(SCC(=O)c3ccc(Cl)s3)n2C)c1 | -52.7%
Cc1ccc(Nc2ccc(C(N)=O)cc2[N+](=O)[O-])cc1C | 8.9%
Cc1c(NC(=O)c2ccco2)cccc1C(=O)NN1C(=O)c2ccccc2C1=O | 16.4%
Cc1ccc(CN(CC(=O)NCC2CCCO2)S(=O)(=O)c2ccc(C)cc2)cc1 (stereo not shown) | -1.71%
COc1cc(CCCN2C(=O)C(=O)NC[C@@H]2CC2CCCCC2)cc(OC)c1OC | 4%
COc1cccc(NC(=O)Cc2ccc3ccccc3c2)c1 | -7.16%
Cl.OC(COc1cccc(OCC(O)CN2CCOCC2)c1)CN1CCOCC1 (stereo not shown) | 7.41%
Cc1nn(-c2ccccc2)c(Cl)c1C(=O)N1CCN(c2ncnc3c2cnn3-c2ccccc2)CC1 | -29.1%

SMILES | hERG current change (%, negative = inhibition) at 10uM
O=C1CN(C(=O)C2CC2)c2ccccc2N1 | -15.8%
COc1cccc(CNC(=O)c2nnn(CC(=O)Nc3ccc(C)c(C)c3)c2N)c1 | 1.8%
Cc1ccc(S(=O)(=O)NCCC(=O)OCC(=O)Nc2ccccc2Cl)cc1 | -10.5%
COc1cc(/C=C/c2nc3ccccc3c(=O)[nH]2)cc(Br)c1O | 30.6%
O=C(CN1CCCCCC1)Nc1ccccc1Cl | 6.75%
CC(C)(C)NC(=O)c1ccc2c(c1)N(CC(=O)NC1CCCC1)C(=O)C(C)(C)O2 | 8.72%
Cc1cc(=O)c2cc(Br)ccc2n1CC(=O)NCc1ccccc1 | -12.8%
CN(C)S(=O)(=O)N1CCN(C(=O)N2CCCCCC2)CC1 | -12.2%
Cc1ccc(SCCOCCN2CCOCC2)cc1.Cl | -1.55%
N=c1c(C(=O)NC2CCCC2)cc2c(=O)n3ccccc3nc2n1C1CCCC1 | -82.2%
COc1ccccc1CN(CC(=O)NCc1ccc2c(c1)OCO2)C(=O)c1ccc2c(c1)OCCO2 | -28.4%
O=C(c1cn(Cc2ccccc2)c2ccccc12)C1CC1 | 7.67%
CC(=O)Nc1ccc(-c2csc(-c3cccnc3)n2)cc1 | 3.98%
CSc1ccc(C(C(C(=O)c2cccs2)N2CCOCC2)N2CCOCC2)cc1 (stereo not shown) | -3.73%
CC1(C)Cc2nc3sc(C(=O)O)c(N)c3cc2CS1 | 29.4%
CCOc1ccc(-n2cc(C(=O)N3CCN(C)CC3)c3cc(OC)c(OC)cc3c2=O)cc1 | 4.98%
COc1ccc(C(=O)CSc2nnc(-c3ccoc3C)n2CC2CCCO2)cc1 (stereo not shown) | -11.7%
Cc1ccc(NC(=O)NCC2CCN(Cc3cccc(Cl)c3)CC2)c(Cl)c1 | -59.8%
CCOC(=O)COn1c(=O)c(-c2ccc(Cl)cc2)[n+]([O-])c2ccccc21 | -4.24%
CN(CC(=O)Nc1ccc(Cl)cc1)CC(=O)Nc1cc(Cl)ccc1C#N | -38.4%
O=C(NCc1ccccc1Cl)C1CCN(S(=O)(=O)N2CCCCC2)CC1 | 1.33%
CCN(CC)CCOC(=O)/C=C/c1ccccc1.Cl | -12.4%
